Screening data (PubChem BioAssay)
An excerpt weighted towards active compounds, which were near 3.7% of everything screened.
tim10-1 inh – inhibits growth of tim10-1 mutant yeast | S. cerevisiae tim10-1 ts strain growth, BacTiter-Glo, 24 h | inhibition, % at 20 µM | 330,000 tested, 2.2% active;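 active means inhibition of at least 40%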;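 further: mutant grown at 25 °C; 0% = DMSO wells with yeast and 100% = wells holding no yeast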
NLRP3 yeast inh – NALP3 inhibition in yeast | 330,000 tested, 0.39% active | AID 2825 | Yeast reconstituted NLRP3/ASC/caspase-1, beta-gal luminescence, 24 h | inhibition, % at 10 µM;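 active means inhibition of 50% or more; inactive means inhibition below 50%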;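 further: plate controls were induced DMSO wells for no effect and uninduced yeast grown without galactose for full effect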
tim23-1 inh – inhibits growth of tim23-1 mutant yeast. inhibition, % at 20 µM. 330,000 tested, 1.3% active. S. cerevisiae tim23-1 growth, BacTiter-Glo luminescence, 24 h;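 active means growth inhibition of the mutant yeast at or above 50%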;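 further: temperature-sensitive mutant grown at 25 °C; plate controls were DMSO-treated mutant yeast for no effect and medium wells lacking yeast for full effect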
PfHsp90 yeast 2 – inhibits growth of yeast expressing Plasmodium falciparum Hsp90; S. cerevisiae expressing PfHsp90, BacTiter-Glo ATP, 48 h; yeast lacking PDR1 and PDR3 efflux regulators; inhibition, % at 9.4 µM; 310,000 tested, 0.32% active;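 active means every replicate shows inhibition above about 80%, whatever the replicate mean, limit read from the data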;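 further: 0% = DMSO neutral controls and 100% = 20 µM radicicol positive controls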
TIM10 inh – inhibits growth of TIM10 yeast strain. AID 463195. inhibition, % at 10 µM. 330,000 tested, 1.4% active. S. cerevisiae TIM10 strain growth, BacTiter-Glo luminescence, 24 h;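 active means inhibition of 40% or more at the single tested concentration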;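 further: wild-type TIM10 isogenic control strain grown at permissive 25 °C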
tim10-1 conf – tim10-1 yeast growth inhibition, confirmed; shares compounds with tim10-1 inh; 7,400 tested, 56% active; inhibition, % at 20 µM; S. cerevisiae tim10-1 ts strain growth, BacTiter-Glo, 24 h;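 active means inhibition of yeast growth at or above a set limit in either of two repeat tests at 20 µM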;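 further: tim10-1 mutant grown at permissive 25 °C to find synthetic lethal compounds; 0% = DMSO yeast wells and 100% = medium wells without yeast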
* hit, by the source's call.

COc1ccc(-c2nc3ccccn3c2NCc2ccc3c(c2)OCO3)cc1 was read as tim10-1 inh 42*, NLRP3 yeast inh 16, tim23-1 inh 39, PfHsp90 yeast 2 9, TIM10 inh 34 and tim10-1 conf 13.
Screening S=C(Nc1ccc(Cl)cc1)N(CCCN1CCOCC1)Cc1cccs1 returned tim10-1 inh 41*, NLRP3 yeast inh 0, tim23-1 inh 17, PfHsp90 yeast 2 -3, TIM10 inh -15 and tim10-1 conf 8.
`Cc1ccc(C(=O)NC(=S)Nc2ccccc2C(F)(F)F)cc1C` gave tim10-1 inh 23, NLRP3 yeast inh 12, tim23-1 inh 3, PfHsp90 yeast 2 -1 and TIM10 inh -14.
O=C(CSc1nc2ccccc2o1)NC1CCS(=O)(=O)C1 (stereo not given) was read as tim10-1 inh -9, NLRP3 yeast inh 12, tim23-1 inh -12, PfHsp90 yeast 2 7 and TIM10 inh -2.
`COc1ccc(-c2nc(C#N)c(NCc3ccc(C)cc3)o2)cc1OC` gave tim10-1 inh 5, NLRP3 yeast inh 19, tim23-1 inh 1, PfHsp90 yeast 2 6 and TIM10 inh 19.
For Cc1ccc(C(=O)N2CCCC(Nc3ccc(F)cc3)C2)cc1C (stereo not given) the results were tim10-1 inh 15, NLRP3 yeast inh 1, tim23-1 inh 25, PfHsp90 yeast 2 6 and TIM10 inh 3.
Screening CCOc1cc(N2CCOCC2)c(OCC)cc1NC(=O)c1ccc2ccccc2n1 returned tim10-1 inh 45*, NLRP3 yeast inh 7, tim23-1 inh 31, PfHsp90 yeast 2 39, TIM10 inh 17 and tim10-1 conf 22.
`OCC#CCSc1nnc(-c2ccc(Br)cc2)o1` gave tim10-1 inh 16, NLRP3 yeast inh 11, tim23-1 inh 14, PfHsp90 yeast 2 5 and TIM10 inh 35.
Screening Cc1cccc(OCC(=O)Nc2ccccc2N2CCN(C(=O)C(C)C)CC2)c1C returned tim10-1 inh 48*, NLRP3 yeast inh 6, tim23-1 inh 32, TIM10 inh 30 and tim10-1 conf 30*.
For Cc1nn(-c2ccccc2)c(C)c1NC(=O)COC(=O)c1ccccc1 the results were tim10-1 inh 0, NLRP3 yeast inh 9, tim23-1 inh 15, PfHsp90 yeast 2 -15 and TIM10 inh 12.
`O=S(=O)(NCCSc1ccc(Cl)cc1)c1ccc2c(c1)OCCO2` gave tim10-1 inh 56*, NLRP3 yeast inh 8, tim23-1 inh 30, PfHsp90 yeast 2 -11, TIM10 inh 24 and tim10-1 conf 49*.
For C/C(=N\N1CCN(c2ccc(Cl)cc2)CC1)c1ccco1 the results were tim10-1 inh 8, NLRP3 yeast inh -2, tim23-1 inh 22, PfHsp90 yeast 2 5 and TIM10 inh 6.
`Cc1ccc2oc(C(=O)N3CCN(Cc4ncccc4C)CC3)c(C)c2c1` gave tim10-1 inh 41*, NLRP3 yeast inh 16, tim23-1 inh 40, PfHsp90 yeast 2 10, TIM10 inh 27 and tim10-1 conf 18.
`CC[n+]1c(/C=C2/C=C(C)CC(C)C2)sc2ccccc21` (stereo not given) gave tim10-1 inh 48*, NLRP3 yeast inh 11, tim23-1 inh 32, PfHsp90 yeast 2 -2, TIM10 inh 39 and tim10-1 conf 26.
Screening Cc1cc2c(cc1S(=O)(=O)Nc1ccc(OC(F)(F)F)cc1)OCC(=O)N2 returned tim10-1 inh 32, NLRP3 yeast inh 10, tim23-1 inh 12, PfHsp90 yeast 2 5 and TIM10 inh 12.
`COc1ccc(-n2c(C)cc(C(=O)CSc3nnc(-c4ccoc4C)n3C)c2C)cc1` gave tim10-1 inh 40*, NLRP3 yeast inh 1, tim23-1 inh 25, PfHsp90 yeast 2 0, TIM10 inh 4 and tim10-1 conf 19.
`COc1ccc(-c2cc(C(F)(F)F)nc(N3CCN(Cc4ccccc4)CC3)n2)cc1OC` gave tim10-1 inh 46*, NLRP3 yeast inh 6, tim23-1 inh 23, PfHsp90 yeast 2 1, TIM10 inh 21 and tim10-1 conf 23.
Screening CCCc1ccc(-c2cc(NC(=O)CSc3nnc(N)s3)n(-c3ccccc3)n2)cc1 returned tim10-1 inh 43*, NLRP3 yeast inh 18, tim23-1 inh 12, PfHsp90 yeast 2 39, TIM10 inh 19 and tim10-1 conf 11.
Screening Oc1c(CN2CCN(c3ccccn3)CC2)cc(Cl)c2cccnc12 returned tim10-1 inh 52*, NLRP3 yeast inh 37, tim23-1 inh 46, PfHsp90 yeast 2 -9, TIM10 inh 25 and tim10-1 conf 19.
CCOC(=O)C1(S(=O)(=O)c2ccccc2)CCN(Cc2ccc(Cl)cc2)CC1 was read as tim10-1 inh 48*, NLRP3 yeast inh 14, tim23-1 inh 43, PfHsp90 yeast 2 23, TIM10 inh 24 and tim10-1 conf 20.
Screening CC(C)C[C@H](N)c1nnc(SCC(=O)Nc2ccc(Br)cc2)o1 returned tim10-1 inh 43*, NLRP3 yeast inh 0, tim23-1 inh 2, PfHsp90 yeast 2 2, TIM10 inh 16 and tim10-1 conf -9.
CCOc1cc(/C=N/O)cc(Br)c1OCc1ccc(Cl)cc1 was read as tim10-1 inh 54*, NLRP3 yeast inh 9, tim23-1 inh -18, PfHsp90 yeast 2 -2, TIM10 inh -11 and tim10-1 conf 27.
CC(C)Nc1nc(NC2CCCC2)nc(N2CCOCC2)n1 was read as tim10-1 inh 25, NLRP3 yeast inh 32, tim23-1 inh 26, PfHsp90 yeast 2 -5 and TIM10 inh 7.
For N/C(=N\OC(=O)c1cccs1)c1cccc([N+](=O)[O-])c1 the results were tim10-1 inh 47*, NLRP3 yeast inh 6, tim23-1 inh 12, PfHsp90 yeast 2 -4, TIM10 inh 13 and tim10-1 conf 39*.
O=C1c2cccnc2C(Nc2ccc(Br)cc2)N1Cc1cccs1 (stereo not given) was read as tim10-1 inh 41*, NLRP3 yeast inh 20, tim23-1 inh 15, TIM10 inh 34 and tim10-1 conf 23.
For C[C@H](NC(=O)C1CCN(S(=O)(=O)c2ccccc2)CC1)C(=O)NCc1ccc(Cl)c(Cl)c1 the results were tim10-1 inh 0, NLRP3 yeast inh 7, tim23-1 inh -1, PfHsp90 yeast 2 -3 and TIM10 inh 10.
`c1ccc(-c2nc(CSc3n[nH]c(-c4cccs4)n3)cs2)cc1` gave tim10-1 inh 42*, NLRP3 yeast inh 27, tim23-1 inh 39, PfHsp90 yeast 2 5, TIM10 inh 37 and tim10-1 conf 34*.
For CC(=O)Nc1ccc(S(=O)(=O)Nc2nc(C)nc3sc4c(c23)CCC4)cc1 the results were tim10-1 inh 8, NLRP3 yeast inh 5, tim23-1 inh 12, PfHsp90 yeast 2 -15 and TIM10 inh 2.
